Results reported in PubChem BioAssay (EPA / NIEHS).
Results filed as inconclusive are left out. Active and inactive are the calls of the source. Rule for the calls: active = hit-call score of the fitted dose curve at least 0.9, where 1 is the maximum; inconclusive = response in the unintended direction; inactive = score below 0.9.

Each compound was assayed on glucuronosyltransferase (UGT1A1), UGT1A1 (gene 54658) (assay: CLD_UGT1A1_24hr: CellzDirect (CLD) Gene Expression Assay for glucuronosyltransferase (UGT1A1) at 24 hours (AID 2283696)).
Procedure: CLD_24hr is a cell-based, multiplexed-readout assay that uses hepatocyte, a human liver primary cell, with measurements taken at 24 hours after chemical dosing in a 96-well plate.CLD_UGT1A1_24hr is one of 16 assay component(s) measured or calculated from the CLD_24hr assay. It is designed to make measurements of mRNA induction, a form of inducible reporter, as detected with chemiluminescence signals by Quantitative Nuclease Protection Assay (qNPA) technology.Data from the assay component CLD_UGT1A1_24hr was analyzed at the endpoint, CLD_UGT1A1_24hr, in the positive analysis fitting direction relative to DMSO as the negative control and baseline of activity. Using a type of inducible reporter, gain-of-signal activity can be used to understand changes in the reporter gene as they relate to the gene UGT1A1. Furthermore, this assay endpoint can be referred to as a primary readout. To generalize the intended target to other relatable targets, this assay endpoint is annotated to the transferase intended target family, where subfamily is glucuronosyltransferase.
Human hepatocyte cultures were treated daily for two consecutive days with fresh dosing solutions containing appropriate concentrations of the 320 ToxCast chemicals (chemical identities were blinded to CellzDirect and other ToxCast collaborators), vehicle control (0.2% DMSO), and positive control inducers as summarized in Table 1. Due to the large number of treatment groups and chemicals examined, the ToxCast chemicals were divided into two groups (spanning two independent cultures of hepatocytes from separate donor preparations (Hu778: ToxCast plates 1 and 2; Hu776: ToxCast plates 3 and 4). Each preparation of human hepatocyte cultures was treated with respective vehicle control, medium only control, set of six positive controls/reference chemicals for the five hepatic receptor pathways, and a subset of eight of the ToxCast chemicals (indoxacarb, pyrithiobac-sodium, norflurazon, cyhalofop-butyl, methomyl, thiram, acetochlor, and propiconazole). These replicate data, coupled with internal replicates designed within the blinded ToxCast chemical library, provided additional data to evaluate interindividual differences between hepatocyte preparations and their potential impact on chemical profiles.Cell morphology and integrity were evaluated using phase-contrast microscopy as an indicator of hepatocyte cell health (Tyson & Green, 1987). Cultures for each treatment group (i.e., media, vehicle [0.2% DMSO], positive control inducers [multiple concentrations], and the ToxCast chemicals [multiple concentrations]) were observed and cell morphology was assessed relative to vehicle control cultures at each harvest time point (0, 6, 24, or 48 h). […] Images were evaluated at the conclusion of the study to assess changes in cell integrity and account for the effects of chemical exposure on uncharacteristic changes in concentration-dependent gene expression profiles. The results from these determinations of apparent cytotoxicity were annotated (yes/no) alongside the corresponding qNPA data for reference.At the conclusion of each treatment period, hepatocyte cultures (96-well) were washed with 1 volume of HBSS, lysed by addition of 25 ul ArrayPlate lysis buffer (HTG, Tucson, AZ), and 70 ul/well of Denaturation Oil, denatured by incubation at 95C for 10 min, and frozen at approximately -70C until analysis by nuclease protection assay (qNPA) (Roberts et al., 2007). For qNPA analysis, cell lysates were thawed at 50C for approximately 30 min, qNPA probes were added, and samples were incubated at 95C for 10 min to begin the detection process by denaturing the target RNA, dissociating the duplexes and secondary structure hybridization. At the conclusion of the hybridization period, S1 nuclease reagent was added to each sample to digest all nonprotected nucleotides at 50C for 60-90 min. […]

| Structure (SMILES) | outcome | AC50 |
| --- | --- | --- |
| CCCC1COC(Cn2cncn2)(c2ccc(Cl)cc2Cl)O1 (stereo not given) | inactive | – |
| O=C(O)COc1nc(Cl)c(Cl)cc1Cl | inactive | – |
| COC(=O)N(OC)c1ccccc1COc1ccn(-c2ccc(Cl)cc2)n1 | inactive | – |
| CNC(=O)ON=CC(C)(C)SC | inactive | – |
| COc1nc(NC(C)C)nc(NC(C)C)n1 | inactive | – |
| COC(=O)C=C(C)OP(=O)(OC)OC | inactive | – |
| Oc1ccccc1-c1ccccc1 | inactive | – |
| Cc1c(F)c(F)c(COC(=O)C2C(/C=C(\Cl)C(F)(F)F)C2(C)C)c(F)c1F (stereo not given) | inactive | – |
| CCON=C(CC)C1=C(O)CC(c2c(C)cc(C)cc2C)CC1=O (stereo not given) | inactive | – |
| CC(C)(C)c1ccc(CSc2cnn(C(C)(C)C)c(=O)c2Cl)cc1 | inactive | – |
| CCCCC(CC)COC(=O)c1ccccc1C(=O)OCC(CC)CCCC (stereo not given) | inactive | – |
| CC1=C(C(=O)Nc2ccccc2)SCCO1 | inactive | – |
| OC(c1ccc(Cl)cc1)(c1cncnc1)c1ccccc1Cl (stereo not given) | inactive | – |
| O=C(Nc1ccccc1)Nc1ccnc(Cl)c1 | inactive | – |
| CCCN(CCC)c1c([N+](=O)[O-])cc(S(N)(=O)=O)cc1[N+](=O)[O-] | inactive | – |
| CS/C(C)=N/OC(=O)N(C)SN(C)C(=O)O/N=C(\C)SC | inactive | – |
| CCCCNC(=O)n1c(NC(=O)OC)nc2ccccc21 | inactive | – |
| CCNc1nc(Cl)nc(NCC)n1 | inactive | – |
| COc1nc(C)nc(NC(=O)NS(=O)(=O)c2ccccc2CCC(F)(F)F)n1 | inactive | – |
| COP(=S)(OC)Oc1nc(Cl)c(Cl)cc1Cl | inactive | – |

| Structure (SMILES) | outcome | AC50 |
| --- | --- | --- |
| CCOC(=O)C(Cl)Cc1cc(-n2nc(C)n(C(F)F)c2=O)c(F)cc1Cl (stereo not given) | inactive | – |
| COc1cnc(OC)n2nc(NS(=O)(=O)c3c(OCC(F)F)cccc3C(F)(F)F)nc12 | inactive | – |
| Cc1cc(Cl)ccc1OCC(=O)O | inactive | – |
| CCOc1cc(Oc2ccc(C(F)(F)F)cc2Cl)ccc1[N+](=O)[O-] | inactive | – |
| CC1COC(Cn2cncn2)(c2ccc(Oc3ccc(Cl)cc3)cc2Cl)O1 (stereo not given) | inactive | – |
| CCCCNC(=O)OCC#CI | inactive | – |
| Fc1ccc(Oc2ccnc3cc(Cl)cc(Cl)c23)cc1 | inactive | – |
| CCOP(=S)(OCC)SCn1c(=O)oc2cc(Cl)ccc21 | inactive | – |
| CCCCOC(=O)c1ccccc1C(=O)OCCCC | inactive | – |
| N#Cc1cc(Br)c(O)c(Br)c1 | inactive | – |
| Cc1ccc(-c2c(Cl)nc(C#N)n2S(=O)(=O)N(C)C)cc1 | inactive | – |
| COC(=O)c1ccccc1C(=O)OC | inactive | – |
| C=CCC1=C(C)[C@@H](OC(=O)[C@@H]2[C@@H](C=C(C)C)C2(C)C)CC1=O | – | 20 µM (active) |
| CCOC(=O)CC(SP(=S)(OC)OC)C(=O)OCC (stereo not given) | inactive | – |
| CC(Oc1ccc(Cl)cc1Cl)C(=O)O (stereo not given) | inactive | – |
| CC(C)Oc1cc(-n2nc(C(C)(C)C)oc2=O)c(Cl)cc1Cl | inactive | – |
| CO/C=C(/C(=O)OC)c1ccccc1Oc1cc(Oc2ccccc2C#N)ncn1 | inactive | – |
| N#Cc1nn(-c2c(Cl)cc(C(F)(F)F)cc2Cl)c(N)c1S(=O)C(F)(F)F (stereo not given) | inactive | – |
| CCNc1nc(Cl)nc(NC(C)C)n1 | – | 6.52 µM (active) |
| COc1nc(C)nc(NC(=O)NS(=O)(=O)c2ccccc2Cl)n1 | inactive | – |
